The list is not random: actives were taken first. Their share in the collection is about 2.8%.
Six1-Eya2 blk: blocks human Six1 binding to Eya2; AID 651725; activity change, % (test concentration not listed); hit rate 0.56% among 360,000; AlphaScreen GST-Six1/His-Eya2 binding, biochemical; hits give low values; in the data active = activity change below about -65%; inconclusive = mostly about -30% to -63%; also: % is scaled to controls: 0 for no effect and ±100 for the full control effect
Target sequence (O00167 whole entry, looked up): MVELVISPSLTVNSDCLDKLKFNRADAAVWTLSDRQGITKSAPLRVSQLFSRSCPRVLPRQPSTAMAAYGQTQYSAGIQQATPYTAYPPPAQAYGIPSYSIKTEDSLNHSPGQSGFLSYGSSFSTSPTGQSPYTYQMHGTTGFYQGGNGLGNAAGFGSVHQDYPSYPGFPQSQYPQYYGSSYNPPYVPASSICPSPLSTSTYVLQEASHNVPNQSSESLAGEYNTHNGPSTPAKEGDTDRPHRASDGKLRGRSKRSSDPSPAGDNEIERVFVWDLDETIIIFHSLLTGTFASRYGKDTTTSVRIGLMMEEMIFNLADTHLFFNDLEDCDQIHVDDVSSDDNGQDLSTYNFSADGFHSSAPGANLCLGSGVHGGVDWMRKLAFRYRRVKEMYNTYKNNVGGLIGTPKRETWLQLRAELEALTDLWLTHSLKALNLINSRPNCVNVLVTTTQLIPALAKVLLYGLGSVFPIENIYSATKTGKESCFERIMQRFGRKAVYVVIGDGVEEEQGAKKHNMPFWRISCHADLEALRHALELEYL
Target sequence (Q15475 whole entry, looked up): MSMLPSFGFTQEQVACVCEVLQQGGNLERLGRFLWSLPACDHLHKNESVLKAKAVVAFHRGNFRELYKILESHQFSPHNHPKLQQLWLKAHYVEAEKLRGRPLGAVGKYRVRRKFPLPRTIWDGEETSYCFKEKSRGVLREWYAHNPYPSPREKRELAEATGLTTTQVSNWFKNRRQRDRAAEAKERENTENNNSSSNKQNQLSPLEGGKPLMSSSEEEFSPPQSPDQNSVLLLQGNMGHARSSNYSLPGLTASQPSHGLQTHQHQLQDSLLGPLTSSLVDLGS
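AlphaScreen luminescence read after one hour at 37 °C in darkness. Pin-transferred compounds met GST-Six1 and His-Eya2 protein (5X stock 250 nM/500 nM) plus glutathione donor and Ni-chelate acceptor beads (5X, 50 ug/mL).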
TGFb inhibitor: TGF-b pathway inhibition | Potency, µM (top dose mostly 46.1 µM), without a hit: top-dose activity, negative = inhibition, actives largely listed as inhibitors | HepG2 CAGA-GFP TGF-b/SMAD3 reporter, GFP fluorescence, 18 h; TGF-beta stimulated, 500 pg/mL final | hit rate 1.2% among 410,000; also: potency is read from the fitted curve at half-maximal effect; % is scaled to controls: 0 for no effect and ±100 for the full control effect; nearly all actives have a fitted effect of over 65% in size
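Smad-responsive CAGA-GFP expression was quantified in HEPG2 cells exposed to compounds and 500 pg/mL final TGF-beta for 18 h at 37 degrees C; unstimulated wells defined full inhibition.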
S2 tox: cell viability loss in ATXN counter-screen; S2 cells (HEK-293 line with an ATXN2-luciferase reporter) viability, CellTiter-Fluor protease fluorescence, 24 h; hit rate 0.49% among 400,000; Potency, µM (top dose mostly 56.7 µM), actives largely listed as cytotoxic; also: potency is read from the fitted curve at half-maximal effect; nearly all actives have a fitted effect of over 40% in size
HepG2 viability: counter-screen for TGF-b inhibitors: cytotoxicity in HepG2 cells. HepG2 CAGA-GFP viability, ATP luminescence, 18 h. Potency, µM (doses to about 46.1 µM), for the others: at the highest dose activity change, negative = cytotoxicity, usual class: cytotoxic. hit rate 0.76% among 410,000; also: potency is read from the fitted curve at half-maximal effect
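CellTiter-Glo luminescence gave cytotoxicity after 18 hours at 37 degrees C. The cells were HepG2 CAGA-GFP in 1% FBS DMEM, stimulated with 500 pg/mL TGF-beta after compound addition. %Activity was normalised to no-cell wells (complete cell-killing) and DMSO (no toxicity), and curves were fitted and classified.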
CtBP-E1A inh: blocks the CtBP interaction with E1A | AlphaScreen GST-E1A/His-CtBP binding, 1536-well; hits give low values | activity change, % (no concentration beside the values) | hit rate 0.49% among 340,000 | AID 651724; in the data active = activity change below about -65%; inconclusive = mostly about -30% to -63%; also: % is scaled to controls: 0 for no effect and ±100 for the full control effect
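Steps: dispense buffer (Tris pH 8.0, NaCl 300 mM, TCEP 1 mM, BSA, Tween 20); add 5X protein mix (GST-E1A, His-CtBP, 125 nM each); pin 23 nL compound; 2 h at 37 °C, dark; add 5X beads (50 ug/mL); 1 h; read.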
ATXN2 expr inh: reduces ATXN2 reporter expression in HEK-293 cells; HEK-293 ATXN2-luciferase reporter, luminescence, 24 h; Potency, µM (top dose mostly 57 µM), without a hit: at the top dose activity change, negative = inhibition, most hits filed as inhibitors; hit rate 0.72% among 360,000; also: potency is read from the fitted curve at half-maximal effect; % is scaled to controls: 0 for no effect and ±100 for the full control effect; nearly all actives have a fitted effect of over 55% in size
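qHTS (up to 57 uM final) was run with 24 h compound exposure of reporter cells at 37 °C. Each well was multiplexed: SteadyGlo luminescence measured ATXN2-luciferase expression after a fluorogenic Gly-Phe-AFC viability readout (25 uM final).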
Numbers without * were called inactive; i = inactive; ? = inconclusive; . = no result given; ! = a repeat was not active; [ ] = remark or other dose. Unless noted, calls follow the shape of the dose curve; as a rule, active = well fitted curve in the direction sought with a large enough effect; inconclusive = small, poorly fitted or top-dose-only effect, or another doubt; inactive = no such curve, though single readings can be large; an effect the other way counts as inactive or inconclusive.

SMILES | Six1-Eya2 blk | TGFb inhibitor | S2 tox | HepG2 viability | CtBP-E1A inh | ATXN2 expr inh
Cc1ccc(N=Nc2cc(C)ccc2N)cc1 | ? | ? | i | -39% | -80* | 7%
COc1cccc(C(c2nnnn2Cc2ccccc2)N2CCC(n3c(=O)[nH]c4ccccc43)CC2)c1OC (stereo unspecified) | -7 | ? | ? | -51% | -13 | ?
Cc1c(CCNS(=O)(=O)c2ccccc2)sc2nc(-c3ccc(Cl)cc3)nn12 | . | 13µM* | . | -20% | . | .
N#CSCC(=O)N1c2ccccc2CCc2ccccc21 | -11 | 25µM* | ? | -22% | -20 | ?
CC1CC(C)CC(C)C(O)C(C#N)=CC=CCC(C2CCCC2C(=O)O)OC(=O)CC(O)C(C)C1 (stereo unspecified) | -12 | ? | ? | 0% | 2 | 0.75µM*
Cc1ccc(NP(=O)(Oc2ccccc2F)Oc2ccccc2F)cc1 | -3 | ? | ? | -27% | 7 | -30%
CCOC(=O)c1ccc(N2C(=O)c3n[nH]c(-c4cccs4)c3C2c2ccc(OC)cc2OC)cc1 (stereo unspecified) | . | 5µM* | i | -23% | . | 8%
O=C(O)CNC1c2ccccc2CSc2ccccc21 (stereo unspecified) | 32 | 10% | i | 27% | -9 | 1%
COc1ccccc1CNC(=O)CCC1N=C2c3ccccc3N=C(SCc3cccc(Cl)c3)N2C1=O (stereo unspecified) | . | ? | . | -22% | . | .
CC(C)CC(=O)Nc1ccc(C(=O)Cn2c(=O)oc3ccccc32)cc1 | 4 | 0% | i | -2% | . | .
C=CCCC[C@@H]1OC(=O)CNC(=O)C([C@@H](C)CC)NC(=O)[C@@H]2CCCN2C(=O)C([C@@H](C)CC)OC(=O)[C@H](Cc2ccccc2)N(C)C(=O)[C@H](C(C)C)NC(=O)C1(C)C (stereo partly specified) | 1 | 10µM* | ? | -31% | -20 | 32µM*
Cc1ccc(-c2cc(-c3ccccc3)cc(-c3ccccc3)[n+]2-c2ccccc2)cc1 | -4 | 5.6µM* | 13µM* | -65% | -10 | 3.5µM*
O=[N+]([O-])c1ccc(CNCCc2ccccc2)cc1 | -4 | -11% | i | -16% | . | .
O=C(CCl)c1ccc(Cl)cc1Cl | . | . | 11µM*! | . | . | ?
CC(C)(O)/C=C/C(=O)[C@](C)(O)C1[C@H](O)C[C@@]2(C)C3CC=C4C(C[C@H](O)[C@@H](O)C4(C)C)[C@]3(C)C(=O)C[C@]12C (stereo partly specified) | 1 | 0.71µM* | ? | 3% | 0 | ?
c1ccc2c(c1)[nH]c1cnccc12 | -2 | -2% | i | -11% | 7 | -7%
Oc1ccc(-c2cccnc2)cc1CNC1CN2CCC1CC2 (stereo unspecified) | . | . | i | . | . | .
CN1CCN(Cc2nc3ccccc3n2C)CC1 | -18 | 1% | ? | -2% | -16 | 2%
C[C@]12N[C@@H](Cc3ccccc31)c1ccccc12 | . | . | i | . | . | .
Cc1nc2ccccc2c(=O)n1/N=C/c1cc(Br)cc(Br)c1O | -66* | ? | i | -28% | -78* | ?
CCCCC(=O)N/N=C/c1c(O)n(C2CC2)c(=S)[nH]c1=O | 0 | 0% | i | 13% | 4 | 1%
COc1cccc(NC(=O)C2CCN(S(=O)(=O)c3cc(-c4noc(C)n4)ccc3C)CC2)c1 | . | ? | i | -23% | . | -26%
CC(C)c1ccc(-n2c(O)c(/C=N/NC(=O)c3ccccc3O)c(=O)[nH]c2=S)cc1 | ? | -23% | i | -12% | ? | -1%
CC1OC(OC2C=C3CCC4C(CCC5(C)C(c6ccc(=O)oc6)CCC45O)C3(C)CC2)C(O)C(OC2OC(CO)C(O)C(O)C2O)C1O (stereo unspecified) | 3 | 0.4µM* | ? | -54% | 1 | 0.0075µM*
CCCN(CCC)c1c([N+](=O)[O-])cc(S(N)(=O)=O)cc1[N+](=O)[O-] | . | . | 50µM* | . | . | 50µM*
SMILES | Six1-Eya2 blk | TGFb inhibitor | S2 tox | HepG2 viability | CtBP-E1A inh | ATXN2 expr inh
CN(C)C(=O)C(CCN1CCC(O)(c2ccc(Cl)cc2)CC1)(c1ccccc1)c1ccccc1 | -2 | 11% | ? | -25% | -29 | 27µM*!
COc1ccccc1NC(=O)N(Cc1ccc2c(c1)OCO2)C1CCN(Cc2ccccc2)CC1 | . | 8.9µM* | ? | -29% | . | ?
O=C(Cn1c(=O)oc2cc(Cl)ccc21)Nc1cccc(C(F)(F)F)c1 | . | ? | . | -39% | . | .
COc1cccc(C(c2nnnn2-c2ccc3c(c2)OCCO3)N2CCC(n3c(=O)[nH]c4ccccc43)CC2)c1OC (stereo unspecified) | -12 | ? | i | 13µM* | -26 | 16µM*
Fc1ccc([C@@H]2CCNC[C@H]2COc2ccc3c(c2)OCO3)cc1 | ? | ? | 28µM* | 11µM*! | ? | 32µM*!
CCOC(=O)c1cnc(N2CC2)nc1N | 9 | -8% | 28µM* | -3% | 5 | 16µM*
c1ccc(-c2nn(-c3ccccc3)[n+](-c3ccccc3)n2)cc1 | 0 | 10µM* | ? | -52% | -3 | ?
CC(C)c1c(C(=O)NC(c2cccnc2)C(F)(F)F)cnn1-c1nccc(-c2cccs2)n1 (stereo unspecified) | . | . | i | . | . | .
O=C1NCN(c2ccccc2)C12CCN(C(c1cccc3ccccc13)c1nnnn1Cc1ccccc1)CC2 (stereo unspecified) | -19 | ? | . | -8% | -18 | -39%
Cc1nc2ccccc2c(=O)n1-c1ccc(Br)cn1 | 15 | 12% | i | 12% | -3 | 23%
Cc1c(C=O)c2ccccc2n1Cc1cccc(F)c1 | 0 | 1.8µM* | i | -42% | -2 | -6%
Cc1ccc(CN(C)C(=O)c2cccc(S(=O)(=O)N3CCN(c4ccccc4)CC3)c2)cc1 | -21 | ? | ? | -9% | -6 | -25%
COc1cccc(NP(=O)(Oc2ccccc2)Oc2ccccc2)c1 | 0 | 18µM* | i | -6% | -6 | -13%
Fc1ccc(CCNCc2ccc(Cl)c(Cl)c2)cc1 | 26 | ? | ? | 13µM* | 7 | ?
Cc1c(Cl)ccc2sc(N3CCN(C(=O)CCS(=O)(=O)c4ccc(F)cc4)CC3)nc12 | . | 8.9µM* | i | -25% | . | -33%
